From PubChem BioAssay
In the library only some 2.3% were active in any assay of this set; here they are far more common.
CHO-K1 Ca antag: counter-screen for M1 antagonists: effect in parental CHO-K1 cells. ATP-induced calcium, Fluo-8 fluorescence. inhibition, % at 3 µM. hit rate 0.6% among 360,000;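 active means inhibition above a per-plate cutoff, the plate's mean sample inhibition plus 3 SD, cut at about 24% in these data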;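 further: 0% = DMSO plus EC80 ATP and 100% = DMSO alone without ATP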
M1 ag parental: counter-screen for M1 agonists: effect in parental CHO-K1 cells | Fluo-8 calcium fluorescence; scaled to maximal ATP response, vehicle zero | activation, % at 3 µM | hit rate 0.48% among 360,000; in the data active means activation above about 15%;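 further: untransfected CHO-K1 host cells lacking M1 receptor as counterscreen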
M1 PAM: potentiates human M1 receptor response to acetylcholine; activation, % at 3 µM; hit rate 0.088% among 360,000; P11229; CHO-K1 hM1, Fluo-8 calcium fluorescence, ACh EC20; 0% = ACh EC20, 100% = maximal ACh; in the data active means activation above about 19%, passing the limit was not always enough
Target sequence (P11229 whole entry, looked up): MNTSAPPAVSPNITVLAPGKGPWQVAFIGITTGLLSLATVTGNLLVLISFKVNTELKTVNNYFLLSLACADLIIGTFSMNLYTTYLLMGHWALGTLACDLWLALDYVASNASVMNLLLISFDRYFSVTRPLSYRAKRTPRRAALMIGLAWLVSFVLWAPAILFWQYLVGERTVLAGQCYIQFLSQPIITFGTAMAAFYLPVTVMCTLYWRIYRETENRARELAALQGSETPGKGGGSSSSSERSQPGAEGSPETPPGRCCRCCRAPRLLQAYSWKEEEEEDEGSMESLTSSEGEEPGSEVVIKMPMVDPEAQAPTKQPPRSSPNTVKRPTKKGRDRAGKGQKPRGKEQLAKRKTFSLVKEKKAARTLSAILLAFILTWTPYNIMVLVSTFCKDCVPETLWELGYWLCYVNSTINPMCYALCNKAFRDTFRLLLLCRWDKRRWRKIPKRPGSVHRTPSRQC
CHO-K1 Ca PAM: nonselective activator or artifact in parental CHO-K1 calcium assay; ATP EC20, Fluo-8 calcium fluorescence; 0% at ATP EC20, 100% at ATP max; AID 602247; activation, % at 3 µM; hit rate 0.02% among 360,000;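 active means activation above the run cutoff, the mean activation of all test compounds plus 3 SD, cut at about 40% in these data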;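 further: peak over basal fluorescence ratio in a 140 s read after ATP addition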
M1 ag: human M1 muscarinic receptor agonism. P11229. CHO-K1 hM1, Fluo-8 calcium fluorescence, agonist mode; 0% DMSO, 100% acetylcholine EC100. activation, % at 3 µM. hit rate 0.33% among 360,000. AID 588814;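 active means activation above the run's mean compound activation plus 3 SD, cut at about 16% in these data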;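 further: peak over basal fluorescence ratio within a 140 s kinetic read after compound addition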
M1 antag: human CHRM1 antagonism; P11229; CHO-K1 hM1, Fluo-8 calcium fluorescence, ACh EC80 antagonist; inhibition, % at 3 µM; hit rate 1.3% among 360,000; AID 588852;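 active means percent inhibition above its own plate's cutoff, namely the mean of that plate's compound wells plus 3 SD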;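 further: peak over basal fluorescence ratio during 140 s after agonist addition; 0% = ACh EC80 plus DMSO and 100% = DMSO alone without agonist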
Starred values were filed as active, the others as inactive; nt = no result shown.

SMILES	CHO-K1 Ca antag	M1 ag parental	M1 PAM	CHO-K1 Ca PAM	M1 ag	M1 antag
COc1ccc(CC(=O)Nc2nc(-c3ccc(OC)c(OC)c3)cs2)cc1OC	0	14	6	17	16*	-5
Cc1c(NC(=S)NC(=O)Cc2ccccc2)cccc1C(=O)O	-3	0	7	10	-4	-12
CCCCN(CCCC)c1cn[nH]c(=O)c1Cl	-5	0	-21	6	-7	27*
Nc1ccc(/C=C/C(=O)c2cccs2)cc1	10	22*	-3	0	14	11
Cc1ccc(O)c([C@H](CCN(C(C)C)C(C)C)c2ccccc2)c1	8	0	-27	-5	-8	100*
CCCCCCCN1C(N(C)C)=NC[C@@H]1Cc1ccccc1	-7	2	-27	7	-12	29
O=S(=O)(c1ccc(C2CCCCC2)cc1)N1CCCC1	-9	1	-9	27	-4	19
CCOc1ccccc1CNC(=O)C1CCCN(c2nnc(C)c3c(C)n(-c4ccccc4)nc23)C1 (stereo not given)	-23	-2	-19	4	-6	43*
CCCNS(=O)(=O)c1cccc(C(=O)OCc2cc(=O)oc3cc(OC)ccc23)c1	1	16*	-17	2	-3	21
Cc1ccc(C(NC(=O)C2CCN(CCOc3ccccc3)CC2)c2ccccn2)cc1 (stereo not given)	-14	1	-24	10	-9	33*
CC12CC3CC(C)(C1)CC(C(=O)Nc1nncs1)(C3)C2	6	0	17	-16	1	-13
CCC1CCCCN1C(=O)c1cc(COc2ccc3ncccc3c2)on1 (stereo not given)	27*	16*	-13	-7	-1	31
C#Cc1cccc(Nc2nc(NCc3ccccc3OC)nc3ccsc23)c1	11	10	-18	-3	-3	35*
CCC(C)NC(=S)NNC(=O)c1ccncc1 (stereo not given)	27*	-1	20	-14	1	-10
CN1CCN(c2nc(-c3ccc(Cl)c(Cl)c3)nc3ccccc23)CC1	-4	0	1	1	-2	-5
c1ccc(-c2cn3c(n2)-c2ccccc2C3)cc1	-5	1	-2	19	-7	6
O=C1CC(N2CCN(c3ccc(O)cc3)CC2)C(=O)N1Cc1cccs1 (stereo not given)	3	1	3	-2	-4	-6
C=CCOc1ccc(Br)cc1CNC(C)(C)C	-11	0	1	26	-10	-10
CC(C)C[C@H]1CN=C(Nc2ccccc2)N1CCc1cccc(F)c1	43*	85*	-39	-23	63*	57*
COc1ccc(CN2CCC(C(=O)c3cccc(Cl)c3)CC2)cc1	-8	1	4	9	-8	-9
CC(C)Oc1ccc(C2C(C#N)=C(N)Oc3c2oc(CO)cc3=O)cc1 (stereo not given)	2	15*	7	19	-4	-1
O=C(c1ccoc1)N1CCCC(Nc2ccc(F)c(F)c2)C1 (stereo not given)	5	0	-2	-17	-2	10
N#C/C(=C/c1ccc(O)cc1)C(=O)NCc1ccc(Cl)cc1	5	2	3	-15	8	7
CCC(=O)N1CCCc2cc(S(=O)(=O)N3CCN(c4ncccn4)CC3)ccc21	24*	0	6	1	1	5
CCN(CC)c1ccc(N)cc1	8	4	-11	-12	-4	16
SMILES	CHO-K1 Ca antag	M1 ag parental	M1 PAM	CHO-K1 Ca PAM	M1 ag	M1 antag
Cn1cnnc1SCC(=O)c1c(N)n(Cc2ccccc2)c(=O)n(C)c1=O	-13	0	12	23	-7	-9
Cn1nc(C(F)(F)F)c(-c2cccc(C(F)(F)F)c2)c1NC(=O)Nc1ccc(F)cc1	33*	15*	-19	-25	3	38*
CN1CCN(Cc2cn[nH]c2-c2ccc(F)cc2F)[C@@H](c2ccccc2)C1	0	0	-28	-3	46*	21*
OC(CNCCc1ccccc1)COc1ccc(OCC(O)CNCCc2ccccc2)cc1 (stereo not given)	-3	1	-4	17	-8	7
Cc1cccc(N(C(=O)Nc2ccc(Cl)cc2)C2=NCC(C)S2)n1 (stereo not given)	11	15*	-4	3	-7	18
Cc1ccccc1NC(=O)c1cccc(S(=O)(=O)N2CCCCC2)c1	-14	1	1	1	-1	-8
COc1ccc(CCNC(=O)CCC(=O)c2cccs2)cc1OC	28*	0	-5	-26	-3	11
COc1ccc(NC(=S)Nn2cnnc2)c(OC)c1	0	0	9	5	-2	-7
COc1ccc(NC(=O)COc2ccccc2C(N)=O)cc1S(=O)(=O)N1CCCCC1	-5	1	14	12	-1	-17
O=C(O)Cc1ccc(NC(=O)COc2ccc3ccccc3c2)cc1	2	0	-7	-5	-2	8
NCCCCCc1nnc(SCc2cccc(Cl)c2)o1	-1	0	-25	12	-6	30*
CCOC(=O)C1CCCN(C(=O)c2cccc(S(=O)(=O)N(C)c3ccc(C)cc3)c2)C1 (stereo not given)	2	1	-13	-5	-1	37*
COC(=O)c1ccc(OC(=O)C23CCC(C)(C(=O)O2)C3(C)C)cc1 (stereo not given)	-7	0	9	4	-2	-5
CC(C)c1nnc(SCC(=O)NCc2ccco2)n1C	30*	0	9	-9	1	-3
Cn1cc(CN2CCCC(C(=O)c3ccc(-c4ccccc4)cc3)C2)cn1 (stereo not given)	-15	3	-13	19	-11	-3
C=C1C(=O)[C@]23C[C@H]1CCC2[C@@]1(C)C(C[C@@H]3O)[C@](C)(C(=O)O)C[C@H](O)[C@@H]1O (stereo not given in full)	4	1	8	14	-2	-5
O=[N+]([O-])c1ccc(Sc2cccc[n+]2[O-])c2nonc12	88*	0	-1	-25	5	44*
O=C1CC(N2CCN(C/C=C/c3ccccc3)CC2)C(=O)N1Cc1cccs1 (stereo not given)	-20	2	-24	16	-8	87*
O=c1nc2ccccc2c2n1CC(CN1CCN(C(c3ccccc3)c3ccccc3)CC1)N2 (stereo not given)	-9	-1	-19	-2	-15	9
Cc1cc(C)c2c(CN3CCCC3)cc(=O)oc2c1	30*	-1	15	-8	0	-1
